# Reference: ChEMBL document CHEMBL2218924, “A broad activity screen in support of a chemogenomic map for kinase signalling research and drug discovery” (Biochem J, 2013)
# Columns and labels:
# [1] = target: Death-associated protein kinase 1 (Homo sapiens) (UniProt P53355); conditions: at 10 µM
# [2] = target: Death-associated protein kinase 2 (Homo sapiens) (UniProt Q9UIK4); conditions: at 1 µM
# [3] = target: Death-associated protein kinase 2 (Homo sapiens) (UniProt Q9UIK4); conditions: at 10 µM
# [4] = target: T1, Serine/threonine-protein kinase DCLK2 (Homo sapiens) (UniProt Q8N568); conditions: at 1 µM
# T1 sequence (whole entry): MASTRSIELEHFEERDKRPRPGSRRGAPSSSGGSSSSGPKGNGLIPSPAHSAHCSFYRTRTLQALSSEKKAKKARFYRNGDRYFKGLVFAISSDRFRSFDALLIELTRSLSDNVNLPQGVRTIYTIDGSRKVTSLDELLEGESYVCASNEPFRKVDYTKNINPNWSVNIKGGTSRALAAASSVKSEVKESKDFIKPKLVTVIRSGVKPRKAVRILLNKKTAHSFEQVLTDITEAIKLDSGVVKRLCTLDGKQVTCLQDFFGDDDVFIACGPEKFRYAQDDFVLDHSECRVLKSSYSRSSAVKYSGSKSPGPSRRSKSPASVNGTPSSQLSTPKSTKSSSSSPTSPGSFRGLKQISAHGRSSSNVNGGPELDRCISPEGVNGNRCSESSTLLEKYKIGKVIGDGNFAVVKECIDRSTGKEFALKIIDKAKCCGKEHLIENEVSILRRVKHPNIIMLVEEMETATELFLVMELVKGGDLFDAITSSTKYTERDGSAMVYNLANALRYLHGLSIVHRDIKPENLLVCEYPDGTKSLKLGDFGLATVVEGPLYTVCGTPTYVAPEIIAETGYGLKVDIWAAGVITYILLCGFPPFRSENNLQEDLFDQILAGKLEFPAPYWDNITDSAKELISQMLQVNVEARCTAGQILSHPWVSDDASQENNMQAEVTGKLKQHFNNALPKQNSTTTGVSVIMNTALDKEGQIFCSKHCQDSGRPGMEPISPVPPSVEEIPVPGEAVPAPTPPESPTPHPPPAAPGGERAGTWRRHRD
# [5] = target: T1, Serine/threonine-protein kinase DCLK2 (Homo sapiens); conditions: at 10 µM
# [6] = target: T2, Discoidin domain-containing receptor 2 (Homo sapiens) (UniProt Q16832); conditions: at 1 µM
# T2 sequence (whole entry): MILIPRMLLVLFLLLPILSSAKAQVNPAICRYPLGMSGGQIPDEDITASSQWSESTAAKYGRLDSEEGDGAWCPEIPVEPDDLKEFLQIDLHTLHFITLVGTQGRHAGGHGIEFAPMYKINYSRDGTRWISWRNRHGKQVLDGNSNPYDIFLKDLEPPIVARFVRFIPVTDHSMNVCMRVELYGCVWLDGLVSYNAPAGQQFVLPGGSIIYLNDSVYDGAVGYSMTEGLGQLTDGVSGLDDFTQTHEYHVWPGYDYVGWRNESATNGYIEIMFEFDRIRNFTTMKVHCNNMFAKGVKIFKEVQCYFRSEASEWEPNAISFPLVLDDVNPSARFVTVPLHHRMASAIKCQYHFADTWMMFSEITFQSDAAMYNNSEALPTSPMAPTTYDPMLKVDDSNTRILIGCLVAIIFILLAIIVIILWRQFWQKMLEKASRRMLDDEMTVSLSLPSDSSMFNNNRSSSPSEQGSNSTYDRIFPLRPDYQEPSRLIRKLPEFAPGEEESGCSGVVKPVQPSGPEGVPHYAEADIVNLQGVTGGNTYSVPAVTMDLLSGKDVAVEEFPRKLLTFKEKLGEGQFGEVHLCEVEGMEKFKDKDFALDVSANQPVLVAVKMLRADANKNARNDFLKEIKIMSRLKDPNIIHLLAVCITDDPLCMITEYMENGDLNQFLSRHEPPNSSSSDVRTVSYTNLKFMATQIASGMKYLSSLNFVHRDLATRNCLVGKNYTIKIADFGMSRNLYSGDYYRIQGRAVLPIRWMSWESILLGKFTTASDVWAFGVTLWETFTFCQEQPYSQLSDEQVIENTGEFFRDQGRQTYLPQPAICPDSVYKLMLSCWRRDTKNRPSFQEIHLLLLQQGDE
# [7] = target: T2, Discoidin domain-containing receptor 2 (Homo sapiens); conditions: at 10 µM
# [8] = target: T3, Myotonin-protein kinase (Homo sapiens) (UniProt Q09013); conditions: at 1 µM
# T3 sequence (whole entry): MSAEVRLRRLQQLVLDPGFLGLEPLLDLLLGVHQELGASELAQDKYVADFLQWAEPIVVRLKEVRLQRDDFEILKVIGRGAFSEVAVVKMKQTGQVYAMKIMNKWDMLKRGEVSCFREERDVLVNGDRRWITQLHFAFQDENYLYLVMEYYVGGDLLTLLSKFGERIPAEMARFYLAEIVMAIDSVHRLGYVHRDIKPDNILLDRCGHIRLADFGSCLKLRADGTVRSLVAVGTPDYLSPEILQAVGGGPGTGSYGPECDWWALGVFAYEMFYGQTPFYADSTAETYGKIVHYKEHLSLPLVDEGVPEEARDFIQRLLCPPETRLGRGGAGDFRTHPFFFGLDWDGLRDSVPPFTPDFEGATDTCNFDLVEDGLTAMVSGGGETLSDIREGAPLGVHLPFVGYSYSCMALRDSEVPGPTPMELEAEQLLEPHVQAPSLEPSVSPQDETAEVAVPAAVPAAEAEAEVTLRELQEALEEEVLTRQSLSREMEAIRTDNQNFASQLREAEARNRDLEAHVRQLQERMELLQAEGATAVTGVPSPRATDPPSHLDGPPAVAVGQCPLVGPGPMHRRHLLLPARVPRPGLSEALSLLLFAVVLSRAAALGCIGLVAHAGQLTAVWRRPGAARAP
# [9] = target: T3, Myotonin-protein kinase (Homo sapiens); conditions: at 10 µM
# [10] = target: T4, Serine/threonine-protein kinase 17A (Homo sapiens) (UniProt Q9UEE5); conditions: at 1 µM
# T4 sequence (whole entry): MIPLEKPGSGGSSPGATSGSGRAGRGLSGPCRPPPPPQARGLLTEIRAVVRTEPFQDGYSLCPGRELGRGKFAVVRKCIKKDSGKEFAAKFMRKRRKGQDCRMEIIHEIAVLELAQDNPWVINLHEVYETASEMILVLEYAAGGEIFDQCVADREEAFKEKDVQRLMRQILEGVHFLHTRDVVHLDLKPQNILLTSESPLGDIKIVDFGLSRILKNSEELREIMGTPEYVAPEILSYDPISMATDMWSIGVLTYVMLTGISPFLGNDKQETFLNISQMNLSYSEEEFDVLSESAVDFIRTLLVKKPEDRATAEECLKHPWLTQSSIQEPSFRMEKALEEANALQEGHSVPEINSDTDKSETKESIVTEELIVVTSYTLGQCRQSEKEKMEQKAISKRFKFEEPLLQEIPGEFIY
# [11] = target: T4, Serine/threonine-protein kinase 17A (Homo sapiens); conditions: at 10 µM
# [12] = target: T5, Dual specificity tyrosine-phosphorylation-regulated kinase 2 (Homo sapiens) (UniProt Q92630); conditions: at 1 µM
# T5 sequence (whole entry): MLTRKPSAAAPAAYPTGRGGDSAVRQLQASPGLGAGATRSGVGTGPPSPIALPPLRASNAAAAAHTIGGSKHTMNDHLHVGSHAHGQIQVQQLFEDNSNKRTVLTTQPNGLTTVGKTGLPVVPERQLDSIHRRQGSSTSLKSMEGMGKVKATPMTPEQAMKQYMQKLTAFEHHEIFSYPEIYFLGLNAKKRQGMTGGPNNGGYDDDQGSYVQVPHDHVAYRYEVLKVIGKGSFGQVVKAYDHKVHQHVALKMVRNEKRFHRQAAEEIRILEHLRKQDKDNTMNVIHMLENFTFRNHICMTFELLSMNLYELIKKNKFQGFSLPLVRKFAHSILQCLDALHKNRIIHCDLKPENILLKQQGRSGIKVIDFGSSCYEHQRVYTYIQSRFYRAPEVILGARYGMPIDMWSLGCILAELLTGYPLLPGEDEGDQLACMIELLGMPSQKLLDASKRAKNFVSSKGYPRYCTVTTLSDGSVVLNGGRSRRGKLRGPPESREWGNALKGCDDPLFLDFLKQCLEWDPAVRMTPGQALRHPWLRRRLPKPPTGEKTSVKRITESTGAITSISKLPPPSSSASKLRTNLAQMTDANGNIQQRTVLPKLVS
# [13] = target: T5, Dual specificity tyrosine-phosphorylation-regulated kinase 2 (Homo sapiens); conditions: at 10 µM
# [14] = target: T6, Ephrin type-A receptor 1 (Homo sapiens) (UniProt P21709); conditions: at 1 µM
# T6 sequence (whole entry): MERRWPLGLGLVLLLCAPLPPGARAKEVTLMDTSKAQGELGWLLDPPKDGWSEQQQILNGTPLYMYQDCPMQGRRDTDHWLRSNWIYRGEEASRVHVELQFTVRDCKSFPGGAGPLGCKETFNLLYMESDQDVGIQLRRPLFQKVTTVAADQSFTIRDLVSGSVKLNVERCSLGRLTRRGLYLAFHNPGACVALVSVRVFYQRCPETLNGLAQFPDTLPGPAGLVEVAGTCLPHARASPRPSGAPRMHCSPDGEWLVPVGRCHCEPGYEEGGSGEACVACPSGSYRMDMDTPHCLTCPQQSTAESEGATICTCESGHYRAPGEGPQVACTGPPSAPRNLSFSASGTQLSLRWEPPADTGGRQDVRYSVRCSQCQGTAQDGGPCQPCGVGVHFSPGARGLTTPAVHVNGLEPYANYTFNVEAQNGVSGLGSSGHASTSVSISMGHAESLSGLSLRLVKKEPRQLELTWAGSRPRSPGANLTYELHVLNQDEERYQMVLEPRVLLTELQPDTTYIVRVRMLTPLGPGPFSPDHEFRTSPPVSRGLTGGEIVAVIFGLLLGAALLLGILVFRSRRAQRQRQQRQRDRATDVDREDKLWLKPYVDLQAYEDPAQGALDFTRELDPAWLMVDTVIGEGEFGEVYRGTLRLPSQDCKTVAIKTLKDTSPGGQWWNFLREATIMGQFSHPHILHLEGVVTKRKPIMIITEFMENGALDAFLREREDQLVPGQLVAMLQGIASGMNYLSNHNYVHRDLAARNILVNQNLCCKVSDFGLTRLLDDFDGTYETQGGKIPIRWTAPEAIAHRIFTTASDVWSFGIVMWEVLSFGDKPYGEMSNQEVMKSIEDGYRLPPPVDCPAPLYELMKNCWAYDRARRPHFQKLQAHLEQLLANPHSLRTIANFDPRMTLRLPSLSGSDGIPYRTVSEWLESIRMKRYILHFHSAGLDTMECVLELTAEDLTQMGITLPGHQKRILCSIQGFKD
# [15] = target: T6, Ephrin type-A receptor 1 (Homo sapiens); conditions: at 10 µM
# [16] = target: Ephrin type-A receptor 2 (Homo sapiens) (UniProt P29317); conditions: at 1 µM
# [17] = target: Ephrin type-A receptor 2 (Homo sapiens) (UniProt P29317); conditions: at 10 µM
# [18] = target: T7, Ephrin type-A receptor 3 (Homo sapiens) (UniProt P29320); conditions: at 1 µM
# T7 sequence (whole entry): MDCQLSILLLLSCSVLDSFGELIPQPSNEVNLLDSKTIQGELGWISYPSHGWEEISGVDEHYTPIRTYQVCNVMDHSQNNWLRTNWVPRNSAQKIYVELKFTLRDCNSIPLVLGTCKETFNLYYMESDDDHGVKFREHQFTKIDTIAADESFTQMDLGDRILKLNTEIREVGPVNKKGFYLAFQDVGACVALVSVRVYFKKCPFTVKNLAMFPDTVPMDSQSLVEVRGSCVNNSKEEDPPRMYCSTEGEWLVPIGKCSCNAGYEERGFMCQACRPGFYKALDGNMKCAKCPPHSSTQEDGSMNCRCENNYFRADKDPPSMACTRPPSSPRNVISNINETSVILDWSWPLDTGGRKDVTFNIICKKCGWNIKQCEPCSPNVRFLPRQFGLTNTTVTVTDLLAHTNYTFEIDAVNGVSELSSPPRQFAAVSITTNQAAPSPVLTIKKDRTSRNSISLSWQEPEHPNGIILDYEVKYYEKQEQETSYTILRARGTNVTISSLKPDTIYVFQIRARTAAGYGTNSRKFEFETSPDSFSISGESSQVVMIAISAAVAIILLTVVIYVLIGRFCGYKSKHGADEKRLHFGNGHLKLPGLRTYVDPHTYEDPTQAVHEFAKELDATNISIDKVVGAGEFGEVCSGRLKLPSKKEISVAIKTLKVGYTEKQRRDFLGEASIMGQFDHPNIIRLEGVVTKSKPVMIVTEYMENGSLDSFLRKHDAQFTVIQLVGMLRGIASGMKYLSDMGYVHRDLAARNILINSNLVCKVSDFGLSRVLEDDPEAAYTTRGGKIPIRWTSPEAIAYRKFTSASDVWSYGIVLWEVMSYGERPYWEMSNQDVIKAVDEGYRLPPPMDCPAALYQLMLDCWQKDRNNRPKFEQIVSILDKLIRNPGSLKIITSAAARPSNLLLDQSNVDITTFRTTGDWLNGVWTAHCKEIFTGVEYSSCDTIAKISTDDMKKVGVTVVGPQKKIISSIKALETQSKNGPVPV
# Sequence of Ephrin type-A receptor 2 (Homo sapiens) (P29317 whole entry): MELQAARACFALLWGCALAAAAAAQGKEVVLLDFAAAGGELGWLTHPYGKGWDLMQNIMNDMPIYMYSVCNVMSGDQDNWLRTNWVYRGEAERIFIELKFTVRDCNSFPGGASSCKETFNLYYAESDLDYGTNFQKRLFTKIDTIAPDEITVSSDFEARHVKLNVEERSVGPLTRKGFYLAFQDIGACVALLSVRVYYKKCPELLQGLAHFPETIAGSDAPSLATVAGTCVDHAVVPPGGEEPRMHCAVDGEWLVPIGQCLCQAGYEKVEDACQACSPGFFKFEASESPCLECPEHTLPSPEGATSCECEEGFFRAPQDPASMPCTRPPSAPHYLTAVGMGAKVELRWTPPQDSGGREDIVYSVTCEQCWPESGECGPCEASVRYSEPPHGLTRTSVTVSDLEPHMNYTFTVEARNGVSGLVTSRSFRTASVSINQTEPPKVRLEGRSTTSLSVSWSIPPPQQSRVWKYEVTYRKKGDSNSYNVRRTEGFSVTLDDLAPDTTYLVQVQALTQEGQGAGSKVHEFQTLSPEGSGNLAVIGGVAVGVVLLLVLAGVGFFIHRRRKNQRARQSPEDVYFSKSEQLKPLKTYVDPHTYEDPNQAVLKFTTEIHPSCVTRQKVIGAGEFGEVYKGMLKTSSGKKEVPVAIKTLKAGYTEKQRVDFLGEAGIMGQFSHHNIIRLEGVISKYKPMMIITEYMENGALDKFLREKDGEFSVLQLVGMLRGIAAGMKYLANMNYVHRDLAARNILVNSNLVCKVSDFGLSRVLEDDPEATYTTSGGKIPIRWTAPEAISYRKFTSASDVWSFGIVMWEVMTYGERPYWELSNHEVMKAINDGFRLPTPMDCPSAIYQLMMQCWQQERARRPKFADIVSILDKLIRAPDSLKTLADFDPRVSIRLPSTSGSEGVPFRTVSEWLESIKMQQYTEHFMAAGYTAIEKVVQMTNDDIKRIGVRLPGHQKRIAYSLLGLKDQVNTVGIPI
# Sequence of Death-associated protein kinase 2 (Homo sapiens) (Q9UIK4 whole entry, looked up): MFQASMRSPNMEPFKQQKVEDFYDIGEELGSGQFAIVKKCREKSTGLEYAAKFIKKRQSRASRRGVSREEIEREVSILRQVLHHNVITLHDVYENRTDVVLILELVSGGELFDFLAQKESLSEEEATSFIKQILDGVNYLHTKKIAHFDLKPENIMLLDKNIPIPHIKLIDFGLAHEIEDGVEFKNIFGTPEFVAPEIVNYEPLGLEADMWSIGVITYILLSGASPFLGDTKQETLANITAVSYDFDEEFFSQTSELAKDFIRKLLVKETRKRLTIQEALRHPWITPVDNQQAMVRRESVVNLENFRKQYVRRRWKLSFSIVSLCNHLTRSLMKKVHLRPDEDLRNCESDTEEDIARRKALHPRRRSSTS
# Sequence of Death-associated protein kinase 1 (Homo sapiens) (P53355 whole entry, looked up): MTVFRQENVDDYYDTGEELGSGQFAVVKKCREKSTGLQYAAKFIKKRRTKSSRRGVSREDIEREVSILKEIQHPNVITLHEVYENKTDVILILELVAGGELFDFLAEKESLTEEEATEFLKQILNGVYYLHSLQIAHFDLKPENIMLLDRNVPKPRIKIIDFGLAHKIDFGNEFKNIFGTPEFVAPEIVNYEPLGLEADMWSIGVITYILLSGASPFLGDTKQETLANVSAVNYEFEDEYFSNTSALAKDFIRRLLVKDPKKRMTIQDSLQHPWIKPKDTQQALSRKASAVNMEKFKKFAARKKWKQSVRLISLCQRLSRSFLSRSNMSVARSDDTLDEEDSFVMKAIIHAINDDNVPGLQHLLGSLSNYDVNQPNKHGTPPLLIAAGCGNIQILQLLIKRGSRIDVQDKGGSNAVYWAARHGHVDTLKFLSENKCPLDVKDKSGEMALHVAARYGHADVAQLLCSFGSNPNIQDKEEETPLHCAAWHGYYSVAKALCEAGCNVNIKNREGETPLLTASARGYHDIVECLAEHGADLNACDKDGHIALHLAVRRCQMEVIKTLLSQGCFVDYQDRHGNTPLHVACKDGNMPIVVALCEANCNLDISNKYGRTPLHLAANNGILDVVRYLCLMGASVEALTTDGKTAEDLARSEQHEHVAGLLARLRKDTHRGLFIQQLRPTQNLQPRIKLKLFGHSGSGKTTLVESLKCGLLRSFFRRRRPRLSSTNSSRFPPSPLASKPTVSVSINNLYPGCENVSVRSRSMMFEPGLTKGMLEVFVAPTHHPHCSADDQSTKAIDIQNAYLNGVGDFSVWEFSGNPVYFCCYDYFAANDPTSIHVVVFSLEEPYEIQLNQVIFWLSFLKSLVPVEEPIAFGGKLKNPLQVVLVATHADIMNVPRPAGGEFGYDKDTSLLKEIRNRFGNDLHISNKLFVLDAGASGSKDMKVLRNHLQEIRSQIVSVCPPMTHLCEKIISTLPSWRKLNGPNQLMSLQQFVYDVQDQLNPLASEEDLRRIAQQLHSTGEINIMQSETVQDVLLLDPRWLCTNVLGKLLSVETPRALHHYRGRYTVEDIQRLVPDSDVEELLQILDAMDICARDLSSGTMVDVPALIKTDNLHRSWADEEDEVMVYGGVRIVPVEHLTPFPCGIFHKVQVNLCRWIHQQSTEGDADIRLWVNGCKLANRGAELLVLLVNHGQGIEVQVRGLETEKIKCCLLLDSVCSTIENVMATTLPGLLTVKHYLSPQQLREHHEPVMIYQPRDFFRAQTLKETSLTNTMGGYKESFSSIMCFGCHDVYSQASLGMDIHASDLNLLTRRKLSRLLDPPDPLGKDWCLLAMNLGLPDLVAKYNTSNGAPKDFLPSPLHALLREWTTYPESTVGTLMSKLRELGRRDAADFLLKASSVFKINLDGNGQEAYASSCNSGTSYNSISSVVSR
SMILES,residual activity [1],residual activity [2],residual activity [3],residual activity [4],residual activity [5],residual activity [6],residual activity [7],residual activity [8],residual activity [9],residual activity [10],residual activity [11],residual activity [12],residual activity [13],residual activity [14],residual activity [15],residual activity [16],residual activity [17],residual activity [18]
Cc1ccc(S(=O)(=O)/C=C/C#N)cc1,87%,104%,105%,125%,99%,98%,100%,125%,100%,105%,95%,96%,102%,95%,92%,106%,108%,103%
CO[C@H]1[C@@H](OC)C[C@H](C)[C@@H](OC)C2=CC(=O)C=C(NC(=O)/C(C)=C/C=C/[C@H](OC)[C@@H](OC(N)=O)/C(C)=C/[C@@H]1C)C2=O,78%,104%,114%,89%,75%,98%,99%,147%,127%,86%,88%,95%,101%,94%,102%,105%,113%,101%
